Our source for the outcome values is PubChem BioAssay AID2781 (National Center for Advancing Translational Sciences (NCATS), 2010).

Calls of active or inactive are those of the source.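 Rule for the calls: active = compound whose NMR saturation transfer difference test with menin is positive, showing direct binding to the protein; inactive = the rest.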

Chain of Menin (Homo sapiens) (O00255 whole entry, looked up, the tested form may be a part): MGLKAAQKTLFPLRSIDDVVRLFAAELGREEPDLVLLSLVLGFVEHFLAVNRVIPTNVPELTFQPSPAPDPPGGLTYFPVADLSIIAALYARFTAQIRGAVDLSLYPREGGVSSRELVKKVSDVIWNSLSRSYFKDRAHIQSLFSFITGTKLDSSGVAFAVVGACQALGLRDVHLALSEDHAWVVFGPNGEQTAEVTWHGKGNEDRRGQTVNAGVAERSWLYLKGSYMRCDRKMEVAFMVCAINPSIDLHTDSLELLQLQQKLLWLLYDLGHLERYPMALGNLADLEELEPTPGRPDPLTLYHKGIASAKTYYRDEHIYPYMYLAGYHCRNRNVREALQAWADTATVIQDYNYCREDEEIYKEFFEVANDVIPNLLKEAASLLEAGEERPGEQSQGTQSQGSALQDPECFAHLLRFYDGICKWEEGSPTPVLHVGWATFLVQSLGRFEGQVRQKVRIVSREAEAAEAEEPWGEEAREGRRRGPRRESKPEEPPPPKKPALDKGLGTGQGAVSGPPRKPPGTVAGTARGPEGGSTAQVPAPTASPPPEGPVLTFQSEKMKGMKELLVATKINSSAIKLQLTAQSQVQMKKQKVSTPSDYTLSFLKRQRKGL

This test has as its target Menin (Homo sapiens) (UniProt O00255). The test can be described thus: Confirmation of Inhibitors Targeting the Menin-MLL Interaction in MLL Related Leukemias: NMR spectroscopy to verify direct binding of compounds to menin. To be noted: purified menin, NMR STD binding, 100 uM. From the text: qHTS Assay for Inhibitors Targeting the Menin-MLL Interaction in MLL Related Leukemias NIH Chemical Genomics Center [NCGC] NIH Molecular Libraries Probe Centers Network [MLPCN] MLPCN Grant: MH084875-01A1 Assay Submitter (PI): Jolanta Grembecka, Tomasz Cierpicki, University of Virginia Translocations of the MLL (Mixed Lineage Leukemia) gene are frequently found in human leukemias affecting both children and adults. Fusion of MLL to one of more than 60 genes results in generation of oncogenic proteins upregulating Hox genes, which are vital to blood cell development. Patients harboring fusion of the MLL gene suffer from aggressive leukemias and respond poorly to available therapies. All of the oncogenic fusion proteins have a preserved N-terminal fragment of MLL that has been identified to interact with menin. It has been recently discovered that association with menin is critical to the leukemogenic activity of the MLL fusion oncoproteins. Selective targeting of the menin-MLL interaction could provide an attractive therapeutic approach to develop novel drugs for MLL-related leukemias. Small molecules blocking the menin-MLL interaction should reverse the oncogenic potential of MLL fusion proteins. We have developed and optimized a fluorescence polarization-based assay for the identification of Menin-MLL inhibitors. The assay was run employing two different MLL-derived peptides. The present assay uses a 12 amino acid peptide labeled with fluorescein at its N-terminus. This peptide consists of the menin high affinity binding motif from MLL and is potently bound by menin. Another peptide with a mutated sequence, labeled with Texas Red, was used in parallel as a less stringent screen for inhibitors. The present assay was developed to confirm hits from this primary screen, examining saturation transfer differences in NMR spectra upon incubation of the menin protein with compound.
The Menin protein, the MLL-wild type (w.t.) derived peptide (N-terminal 12 amino acids), the MLL-derived peptide labeled with Texas Red and the MLL-w.t. peptide labeled with Fluorescein were kindly supplied by laboratory of Dr. Jolanta Grembecka, University of Virginia. All protein and peptide solutions were stored in single use aliquots at -80C. The Buffer components for all assays were purchased from Sigma-Aldrich (St. Louis, MO) and Invitrogen (Carlsbad, CA). Assay Reagents: 1. Menin protein 2. MLL w.t. 3. NMR buffer: 50mM phosphate, 50mM NaCl, 1mM DTT, pH = 7.5 NMR protocol: 1. Prepare 450 uL of menin (2.5 uM) in complex with 100uM compound in NMR buffer and run STD (Saturation Transfer Difference) on NMR Bruker 600 MHz 2. Prepare 450 uL of menin (2.5 uM) in complex with 100 uM compound and 25uM of MLL w.t. in NMR buffer and run STD (Saturation Transfer Difference) on NMR Bruker 600 MHz
Turning to `O=C(CS)Nc1ccc2ccccc2c1`, the outcome is “inactive; negative”. In the case of `CC(=O)NC1C(=O)N(CCN2CCOCC2)c2ccc(C)cc21` (stereo not given), the outcome is “inactive; negative”. With `O=C(CSc1nc(O)cc(=O)n1-c1ccccc1)c1ccc(Br)cc1` the entry was “inactive; negative”; with `N=C1c2ccccc2CN1c1ccc(N2CCOCC2)c(S(=O)(=O)Nc2ccc(Cl)cc2)c1`, “inactive; negative”; with `COc1ccccc1NS(=O)(=O)c1cc(N2Cc3ccccc3C2=N)ccc1N1CCOCC1`, “inactive; negative”. With `COc1ccccc1C(=O)Nc1ccnn1C1CCN(CC2CC=CCC2)CC1` (stereo not given) the entry was “active; positive”. With `O=C1C(SCCO)=C(SCCO)C(=O)c2ccccc21` the entry was “inactive; negative”; with `COC(=O)[C@H](C)NC(=O)c1cc2c(cn1)[nH]c1ccccc12`, “inactive; negative”; with `CCc1oc2ccccc2c1C(=O)c1cc(Br)c(O)c(Br)c1`, “inactive; negative”. As for `CCOC(=O)c1cnc2ccc(OCC)cc2c1N1CCN(C)CC1`, the outcome was “active; positive”.

For the compound `CCC[n+]1c2ccccc2cc2ccccc21`, the outcome is “inactive; negative”.

With `CNC[C@H](CC1CCCCC1)NC[C@H](Cc1ccccc1)NCCC12CC3CC(CC(C3)C1)C2`, the outcome was “inactive; negative”. `Cc1ccc(-c2cc(C(=O)Nc3cc(C)ccc3O)no2)cc1`: the outcome was “inactive; negative”. With `O=C(O)CSc1cc(NS(=O)(=O)c2ccc(Br)cc2)c2ccccc2c1O` the entry was “inactive; negative”. Consider `COc1ccc(Cn2nnnc2C(c2ccc3ncccc3c2)N2CCN(C3CCCCC3)CC2)cc1` (stereo not given), for which the outcome is “active; positive”. The same measure for `CN(CCOc1ccc(Cl)cc1)CC(O)c1ccccc1` (stereo not given): “inactive; negative”; for `CCc1cc2c(N3CCN(c4nnc(CC)s4)CC3)ncnc2s1`: “inactive; negative”.

Consider `O=C(COC(=O)c1ccc(NS(=O)(=O)c2cccs2)cc1)Nc1nc2c(F)c(F)c(F)cc2s1`, for which the outcome was “inactive; negative”. As for `CCNc1ccccc1CP(=O)(c1ccccc1)c1ccccc1O` (stereo not given), the outcome is “inactive; negative”. The same measure for `COC(=O)Cc1c(C)nc2nc(-c3ccc(OC)cc3)[nH]n2c1=O`: “inactive; negative”; for `O=C(CCC1CCCCC1)NCCN1C2=NC[C@H](Cc3ccc(O)cc3)N2C[C@H]1Cc1ccc(O)cc1`: “active; positive”; for `Cc1cc2[nH]c3c(c[n+](C)c4ccccc34)c2cc1C`: “inactive; negative”.

As for `Oc1ccc(Nc2ncnc3c2oc2ccccc23)cc1`, the outcome is “inactive; negative”. As to `CCCC[n+]1c2ccccc2cc2ccccc21`, the outcome was “inactive; negative”.

With `CCC(c1nnnn1Cc1ccc(F)cc1)N1CCN(C2CCCCC2)CC1` (stereo not given), the outcome is “active; positive”. With `CN(C)C(CNc1ncnc2sc3c(c12)CCCCC3)c1ccco1` (stereo not given) the entry was “active; positive”; with `COc1ccccc1NS(=O)(=O)c1cc(NC(=O)Nc2cccc(C)c2)ccc1N1CCCCC1`, “inactive; negative”. `COc1ccc(S(=O)(=O)Nc2cc(SCC(=O)O)c(O)c3ccccc23)cc1`: the outcome is “inactive; negative”. The same measure for `O=C(Nc1cc(Br)ccc1O)c1cc(-c2ccc3c(c2)OCO3)on1`: “inactive; negative”; for `CCN(CC)Cc1cc2[nH]c3c4ccc(Cl)cc4ncc3c2cc1OC`: “inactive; negative”; for `O=C(Nc1ccc(F)c(Cl)c1)c1cc(-c2ccco2)on1`: “inactive; negative”. On to `C[C@H](NC(=O)c1cc2c(cn1)[nH]c1ccccc12)C(=O)O`, for which the outcome was “inactive; negative”. With `CN(C)c1ccc(C2CC(=O)C=C(Nc3ccccc3N)C2)cc1` (stereo not given) the entry was “inactive; negative”; with `O=C(Nc1nnc(-c2ccccc2SCc2ccccc2)s1)Nc1ccccc1F`, “inactive; negative”; with `CCc1cc2c(N3CCN(C(=O)c4ccco4)CC3)ncnc2s1`, “inactive; negative”.

For the compound `COc1cc(-c2ccc(-[n+]3nc(-c4ccccc4)nn3-c3ccc([N+](=O)[O-])cc3)c(OC)c2)ccc1-[n+]1nc(-c2ccccc2)nn1-c1ccc([N+](=O)[O-])cc1`, the outcome was “inactive; negative”. Regarding `CC1CCCCN1S(=O)(=O)c1ccc(C(=O)Nc2ccccc2-c2nc3ccccc3[nH]2)cc1` (stereo not given), the outcome was “inactive; negative”. With `Cc1sc2ncnc(NC3CCN(Cc4ccccc4)CC3)c2c1C` the entry was “active; positive”.

As to `COc1ccc2[nH]c3c(C)c4ccncc4c(C)c3c2c1`, the outcome was “inactive; negative”. For the compound `CCCC(c1nnnn1Cc1cccs1)N1CCN(C2CCCC2)CC1` (stereo not given), the outcome is “active; positive”.
